Laboratory results from the supplement of paper PMC9135407.
Where a name gives a salt, the structure may show the parent alone.

System: primary human hepatic stellate cells (donor 1)
Experiment: COL1A1 mRNA fold change vs DMSO (normalised to PSMB2); higher = more COL1A1 expression, active = hit call of the paper
Details: 48 h
Description: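 Secondary qRT-PCR screen in primary human HSCs (donor 1), 384-well plates, with compounds dispensed in quadruplicate and incubated for 48 h. Cells-to-CT lysates were used for multiplexed TaqMan qPCR of ACTA2 or COL1A1 with PSMB2 as reference. Fold changes versus DMSO come from a linear model (Ct_gene ~ Ct_PSMB2 + plate + chemical). A hit is defined as COL1A1 and ACTA2 FC <0.5 (FDR <0.05) with PSMB2 between 0.2 and 2.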

| SMILES | COL1A1 mRNA fold change |
| --- | --- |
| O=C1C2CCN(CC2)C1(CO)CO (90 µM) | 1.07 (inactive) |
| CCN(CC)CCO[C@H]1CC[C@@]2(C)C(=CC[C@@H]3[C@@H]2CC[C@]2(C)C(=O)CC[C@@H]32)C1 (33.3333 µM) | 0.921 (inactive) |
| C[C@@H]1O[C@@H](O[C@H]2C[C@@H](O)[C@]3(CO)[C@H]4[C@H](O)C[C@]5(C)[C@@H](C6=CC(=O)OC6)CC[C@]5(O)[C@@H]4CC[C@]3(O)C2)[C@H](O)[C@H](O)[C@H]1O [Ouabain] (33.3333 µM) | 0.0962 (active) |
| COc1ccc2[nH]cc(C3=CCNCC3)c2c1 (33.3333 µM) | 2.45 (inactive) |
| CC(C(=O)OC1CC2CCC(C1)N2C)c1ccc(Br)cc1 (configuration not stated) [PG-9 maleate] (33.3333 µM) | 0.598 (inactive) |
| CC[C@H]1CN2CCc3cc(OC)c(OC)cc3[C@@H]2C[C@@H]1C[C@H]1NCCc2cc(OC)c(OC)cc21 [Emetine] (12.0333 µM) | 0.216 (active) |
| Fc1cc(F)c2c(c1)[C@H]1C=CC[C@H]1C(c1cccnc1)N2 (some centres not stated) [Golgicide A] (33.3333 µM) | 0.111 (active) |
| CCCCCCCCCCCCCC(=O)O[C@@H]1[C@@H](C)[C@@]2(O)[C@@H](C=C(CO)C[C@]3(O)C(=O)C(C)=C[C@@H]23)[C@@H]2C(C)(C)[C@]12OC(C)=O [Phorbol 12-myristate 13-acetate] (27.0333 µM) | 0.71 (inactive) |
| C[C@]12CC[C@H](O)C[C@H]1CC[C@@H]1[C@@H]2CC[C@]2(C)[C@@H](C3=CC(=O)OC3)CC[C@]12O [Digitoxigenin] (33.3333 µM) | 0.099 (active) |
| O=c1[nH]c2ccccc2n1C1CCN(CCCC(c2ccc(F)cc2)c2ccc(F)cc2)CC1 [Pimozide] (33.3333 µM) | 0.027 (inactive) |
| CC1=C(O)C(=O)C=C2C1=CC=C1[C@@]2(C)CC[C@@]2(C)[C@@H]3C[C@](C)(C(=O)O)CC[C@]3(C)CC[C@]12C [Celastrol] (3.33333 µM) | 1.09 (inactive) |
| C[C@H](N)Cn1ccc2cc(F)c(Cl)cc21 [Ro 60-0175 fumarate] (33.3333 µM) | 2.21 (inactive) |
| CN(C(=O)Cc1ccc(Cl)c(Cl)c1)[C@H](CN1CCCC1)c1ccccc1 [ICI-199,441 hydrochloride] (33.3333 µM) | 0.743 (inactive) |
| CC1=C(CC/C(C)=C/CCC2=CC[C@H](C3=CC(=O)O[C@H]3O)O[C@H]2O)C(C)(C)CCC1 [Manoalide] (40 µM) | 0.236 (active) |
| O=[N+]([O-])/C=C/c1ccc2c(c1)OCO2 (3.7 µM) | 0.638 (inactive) |
| CC1=NCCc2c1[nH]c1cc(O)ccc21 [Harmalol hydrochloride dihydrate] (24.4333 µM) | 1.24 (inactive) |
| CCN1CCN(C(=O)Cc2ccc(Nc3ncc(F)c(Nc4ccc(C(=O)Nc5ccccc5Cl)cc4)n3)cc2)CC1 [Aurora A Inhibitor I] (33.3333 µM) | 0.0414 (inactive) |
| CN1[C@@H]2CC[C@H]1C[C@@H](OC(c1ccc(F)cc1)c1ccc(F)cc1)C2 [3 α-Bis-(4-fluorophenyl) methoxytropane hydrochloride] (33.3333 µM) | 1.54 (inactive) |
| CN[C@@H]1C[C@H]2O[C@@](C)([C@@H]1OC)n1c3ccccc3c3c4c(c5c6ccccc6n2c5c31)C(=O)NC4 [staurosporine] (35.6667 µM) | 0.11 (inactive) |
| O=C1/C(=C/c2ccccc2)C[C@@]2(O)[C@H]3Cc4ccc(O)c5c4[C@@]2(CCN3CC2CC2)[C@H]1O5 [BNTX maleate] (33.3333 µM) | 0.233 (inactive) |
| COc1ccc2c(c[n+](C)c3c4cc5c(cc4ccc23)OCO5)c1OC (6.66667 µM) | 0.204 (inactive) |
| CO[C@H]1CC[C@@H](O[C@H]2C[C@H]([C@]3(C)CC[C@]4(C[C@H](O)[C@@H](C)[C@@H]([C@@H](C)/C=C(\C)C(=O)[C@H](C)C[C@H](C)C(=O)O)O4)O3)O[C@]3(O[C@@H]([C@H]4O[C@@](O)(CO)[C@H](C)C[C@@H]4C)C[C@@H]3C)[C@@H]2C)O[C@@H]1C [Nanchangmycin] (11.1 µM) | 0.223 (active) |
